According to publication PMC7862700, “An all-to-all approach to the identification of sequence-specific readers for epigenetic DNA modifications on cytosine”:

What was measured:
Test in all cases: DAPPL (digital affinity profiling via proximity ligation, sequencing); 10 mM Tris-HCl pH 7.5, 50 mM NaCl, 1 mM DTT, 4% glycerol, room temperature, 30 min; GST-TFs on glutathione beads, 16-mer random dsDNA library, 0.1% formaldehyde crosslink after washing; high values mean tight binding
[1] = target: T1, FLI1 (Homo sapiens, UniProt Q01543 1-452); details: protein: recombinant; tags: N-terminal GST; dsDNA, one strand shown
T1 sequence: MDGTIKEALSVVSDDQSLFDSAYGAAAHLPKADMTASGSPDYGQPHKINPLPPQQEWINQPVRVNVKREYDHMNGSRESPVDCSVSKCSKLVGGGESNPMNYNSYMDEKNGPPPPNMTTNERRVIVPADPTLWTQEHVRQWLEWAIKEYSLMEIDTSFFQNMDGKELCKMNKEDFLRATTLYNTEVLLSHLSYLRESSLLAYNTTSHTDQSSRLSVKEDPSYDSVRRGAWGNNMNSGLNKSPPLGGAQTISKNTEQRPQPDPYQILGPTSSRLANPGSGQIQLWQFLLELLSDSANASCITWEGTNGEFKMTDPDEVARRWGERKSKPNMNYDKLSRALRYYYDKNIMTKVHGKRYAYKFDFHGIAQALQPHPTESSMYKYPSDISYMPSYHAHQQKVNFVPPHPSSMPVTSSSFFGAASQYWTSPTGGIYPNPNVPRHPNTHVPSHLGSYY
Method in brief: (§1)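 Pools of DNA-barcoded human transcription factors, expressed in yeast as GST fusions on glutathione beads and combined with a tag-only sample, were incubated with 200 nmole of a 16-mer random double-stranded DNA library. Incubation took 30 min at room temperature in Tris/NaCl/DTT/glycerol buffer and was followed by washing, 0.1% formaldehyde crosslinking, proximity ligation (BsaI/T4 ligase, 1 h, 37 °C), PCR amplification and sequencing on an Illumina NextSeq500. Binding signal is the ratio of a hexamer's read frequency for a factor to its frequency for the tag-only sample.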

[2] = target: T2, ELK1 (Homo sapiens, UniProt P19419 1-428); details: protein: recombinant; tags: N-terminal GST; dsDNA, one strand shown
T2 sequence: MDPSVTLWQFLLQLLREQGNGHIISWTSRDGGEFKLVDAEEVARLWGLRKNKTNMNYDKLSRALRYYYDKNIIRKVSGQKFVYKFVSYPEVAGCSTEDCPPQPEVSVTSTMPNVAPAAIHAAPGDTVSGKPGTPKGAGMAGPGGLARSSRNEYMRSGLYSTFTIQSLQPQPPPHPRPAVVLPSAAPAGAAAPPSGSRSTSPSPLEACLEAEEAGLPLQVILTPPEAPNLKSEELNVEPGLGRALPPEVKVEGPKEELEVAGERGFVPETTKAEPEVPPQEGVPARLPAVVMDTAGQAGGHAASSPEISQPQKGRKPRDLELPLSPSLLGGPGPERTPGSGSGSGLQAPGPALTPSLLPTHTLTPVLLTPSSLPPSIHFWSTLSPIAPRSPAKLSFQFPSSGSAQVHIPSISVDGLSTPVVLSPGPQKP
Method in brief: as §1

[3] = target: T3, GABPA (Homo sapiens, UniProt Q06546 1-454); details: protein: recombinant; tags: N-terminal GST; dsDNA, one strand shown
T3 sequence: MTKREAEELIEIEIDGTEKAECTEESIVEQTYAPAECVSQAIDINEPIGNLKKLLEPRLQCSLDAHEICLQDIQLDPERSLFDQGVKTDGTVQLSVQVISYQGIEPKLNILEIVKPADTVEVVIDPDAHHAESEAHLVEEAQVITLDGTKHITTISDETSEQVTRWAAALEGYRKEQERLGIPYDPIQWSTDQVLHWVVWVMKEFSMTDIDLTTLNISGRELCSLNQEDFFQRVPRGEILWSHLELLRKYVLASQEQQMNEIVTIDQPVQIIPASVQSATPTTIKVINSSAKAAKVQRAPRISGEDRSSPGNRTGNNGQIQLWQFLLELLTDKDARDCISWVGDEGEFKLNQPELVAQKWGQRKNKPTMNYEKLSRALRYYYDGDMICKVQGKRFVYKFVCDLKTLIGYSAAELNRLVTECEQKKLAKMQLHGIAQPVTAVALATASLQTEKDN
Method in brief: as §1

[4] = target: T4, ERG (Homo sapiens, UniProt P11308 1-479); details: protein: recombinant; tags: N-terminal GST; dsDNA, one strand shown
T4 sequence: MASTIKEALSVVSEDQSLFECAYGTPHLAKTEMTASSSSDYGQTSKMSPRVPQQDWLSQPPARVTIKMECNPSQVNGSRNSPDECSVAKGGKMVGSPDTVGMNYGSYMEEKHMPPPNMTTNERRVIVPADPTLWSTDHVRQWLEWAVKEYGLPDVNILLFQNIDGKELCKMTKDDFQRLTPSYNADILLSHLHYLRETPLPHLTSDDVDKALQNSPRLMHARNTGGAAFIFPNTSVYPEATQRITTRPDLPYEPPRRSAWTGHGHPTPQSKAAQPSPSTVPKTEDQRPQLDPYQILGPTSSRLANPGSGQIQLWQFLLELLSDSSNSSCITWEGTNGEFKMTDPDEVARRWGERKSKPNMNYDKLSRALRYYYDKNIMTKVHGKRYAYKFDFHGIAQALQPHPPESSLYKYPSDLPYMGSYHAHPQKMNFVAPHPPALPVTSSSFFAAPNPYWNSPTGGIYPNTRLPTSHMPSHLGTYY
Method in brief: as §1

[5] = target: ELF1 (Homo sapiens, UniProt P32519 1-619); details: protein: recombinant; tags: N-terminal GST; dsDNA, one strand shown
Sequence of ELF1 (P32519 whole entry): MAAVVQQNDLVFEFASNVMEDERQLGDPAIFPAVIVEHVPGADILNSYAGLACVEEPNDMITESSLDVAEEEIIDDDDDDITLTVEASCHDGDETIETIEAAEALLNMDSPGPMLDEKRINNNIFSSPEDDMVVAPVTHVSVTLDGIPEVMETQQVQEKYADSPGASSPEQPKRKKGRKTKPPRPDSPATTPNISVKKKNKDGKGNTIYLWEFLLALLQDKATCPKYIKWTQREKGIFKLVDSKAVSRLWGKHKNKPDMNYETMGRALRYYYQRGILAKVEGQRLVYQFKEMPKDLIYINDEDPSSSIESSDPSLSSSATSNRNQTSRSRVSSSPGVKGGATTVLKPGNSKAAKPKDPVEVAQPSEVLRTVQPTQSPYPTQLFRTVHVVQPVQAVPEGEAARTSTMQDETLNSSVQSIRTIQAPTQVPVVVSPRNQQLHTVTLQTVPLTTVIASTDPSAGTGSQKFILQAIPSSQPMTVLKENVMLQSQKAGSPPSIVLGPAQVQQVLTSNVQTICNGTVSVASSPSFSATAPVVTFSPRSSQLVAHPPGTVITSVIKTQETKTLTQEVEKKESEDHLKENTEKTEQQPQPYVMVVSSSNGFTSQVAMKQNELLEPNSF
Method in brief: as §1

[6] = target: T5, EHF (Homo sapiens, UniProt Q9NZC4 1-300); details: protein: recombinant; tags: N-terminal GST; dsDNA, one strand shown
T5 sequence: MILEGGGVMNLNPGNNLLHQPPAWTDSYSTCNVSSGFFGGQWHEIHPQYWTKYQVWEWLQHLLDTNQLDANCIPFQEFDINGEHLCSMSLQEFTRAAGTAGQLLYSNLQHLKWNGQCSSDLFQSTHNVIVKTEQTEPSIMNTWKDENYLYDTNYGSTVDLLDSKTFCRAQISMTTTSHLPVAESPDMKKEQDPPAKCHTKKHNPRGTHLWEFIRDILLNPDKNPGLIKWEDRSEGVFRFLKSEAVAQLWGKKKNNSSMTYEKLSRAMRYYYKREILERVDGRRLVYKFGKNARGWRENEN
Method in brief: as §1

[7] = target: SPI1 (Homo sapiens, UniProt P17947 1-270); details: protein: recombinant; tags: N-terminal GST; dsDNA, one strand shown
Method in brief: as §1

[8] = target: SPIB (Homo sapiens, UniProt Q01892 1-262); details: protein: recombinant; tags: N-terminal GST; dsDNA, one strand shown
Sequence of SPIB (Q01892 whole entry): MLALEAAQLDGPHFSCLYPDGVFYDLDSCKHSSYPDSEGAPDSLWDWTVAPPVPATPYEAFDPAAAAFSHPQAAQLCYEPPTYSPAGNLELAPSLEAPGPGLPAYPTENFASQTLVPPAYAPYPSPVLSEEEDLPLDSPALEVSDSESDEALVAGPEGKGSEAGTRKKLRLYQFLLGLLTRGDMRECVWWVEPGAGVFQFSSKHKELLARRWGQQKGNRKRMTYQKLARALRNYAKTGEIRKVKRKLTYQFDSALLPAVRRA
Method in brief: as §1

[9] = target: T6, ELK3 (Homo sapiens, UniProt P41970 1-407); details: protein: recombinant; tags: N-terminal GST; dsDNA, one strand shown
T6 sequence: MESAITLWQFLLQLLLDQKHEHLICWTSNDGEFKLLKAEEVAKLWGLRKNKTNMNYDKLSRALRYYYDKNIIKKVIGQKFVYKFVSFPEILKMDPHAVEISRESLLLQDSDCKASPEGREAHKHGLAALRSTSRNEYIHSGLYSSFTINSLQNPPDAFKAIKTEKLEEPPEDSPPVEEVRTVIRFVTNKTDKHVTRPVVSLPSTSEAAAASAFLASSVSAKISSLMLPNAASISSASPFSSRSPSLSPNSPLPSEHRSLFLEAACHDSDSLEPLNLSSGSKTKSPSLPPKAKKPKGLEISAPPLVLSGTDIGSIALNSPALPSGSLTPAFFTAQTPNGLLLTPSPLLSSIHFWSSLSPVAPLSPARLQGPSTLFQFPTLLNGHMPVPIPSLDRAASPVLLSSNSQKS
Method in brief: as §1

[10] = target: T7, FEV (Homo sapiens, UniProt Q99581 1-238); details: protein: recombinant; tags: N-terminal GST; dsDNA, one strand shown
T7 sequence: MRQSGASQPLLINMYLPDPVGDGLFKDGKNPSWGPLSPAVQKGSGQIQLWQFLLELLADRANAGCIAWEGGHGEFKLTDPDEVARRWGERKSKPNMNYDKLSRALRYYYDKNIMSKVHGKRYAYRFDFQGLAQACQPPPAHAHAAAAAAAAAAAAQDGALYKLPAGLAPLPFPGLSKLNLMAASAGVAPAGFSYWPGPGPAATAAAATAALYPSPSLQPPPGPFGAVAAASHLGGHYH
Method in brief: as §1

[11] = target: ETV5 (Homo sapiens, UniProt P41161 1-510); details: protein: recombinant; tags: N-terminal GST; dsDNA, one strand shown
Sequence of ETV5 (P41161 whole entry): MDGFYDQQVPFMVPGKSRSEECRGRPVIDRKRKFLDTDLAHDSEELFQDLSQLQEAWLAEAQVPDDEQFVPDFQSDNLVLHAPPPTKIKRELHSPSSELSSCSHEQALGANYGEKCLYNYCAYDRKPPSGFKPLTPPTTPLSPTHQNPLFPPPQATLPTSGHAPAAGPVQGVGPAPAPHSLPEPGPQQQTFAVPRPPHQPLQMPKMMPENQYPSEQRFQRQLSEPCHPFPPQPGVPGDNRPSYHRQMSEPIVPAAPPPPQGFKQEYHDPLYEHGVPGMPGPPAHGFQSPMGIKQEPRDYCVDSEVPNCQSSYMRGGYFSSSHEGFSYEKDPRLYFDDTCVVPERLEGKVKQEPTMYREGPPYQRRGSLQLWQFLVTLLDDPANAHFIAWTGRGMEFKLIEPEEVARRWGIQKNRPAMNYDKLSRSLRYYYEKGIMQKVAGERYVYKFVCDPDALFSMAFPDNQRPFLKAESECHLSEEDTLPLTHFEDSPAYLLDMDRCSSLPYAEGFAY
Method in brief: as §1

[12] = target: HSF1 (Homo sapiens, UniProt Q00613 1-529); details: protein: recombinant; tags: N-terminal GST; chain copies: 3; dsDNA, one strand shown
Sequence of HSF1 (Q00613 whole entry): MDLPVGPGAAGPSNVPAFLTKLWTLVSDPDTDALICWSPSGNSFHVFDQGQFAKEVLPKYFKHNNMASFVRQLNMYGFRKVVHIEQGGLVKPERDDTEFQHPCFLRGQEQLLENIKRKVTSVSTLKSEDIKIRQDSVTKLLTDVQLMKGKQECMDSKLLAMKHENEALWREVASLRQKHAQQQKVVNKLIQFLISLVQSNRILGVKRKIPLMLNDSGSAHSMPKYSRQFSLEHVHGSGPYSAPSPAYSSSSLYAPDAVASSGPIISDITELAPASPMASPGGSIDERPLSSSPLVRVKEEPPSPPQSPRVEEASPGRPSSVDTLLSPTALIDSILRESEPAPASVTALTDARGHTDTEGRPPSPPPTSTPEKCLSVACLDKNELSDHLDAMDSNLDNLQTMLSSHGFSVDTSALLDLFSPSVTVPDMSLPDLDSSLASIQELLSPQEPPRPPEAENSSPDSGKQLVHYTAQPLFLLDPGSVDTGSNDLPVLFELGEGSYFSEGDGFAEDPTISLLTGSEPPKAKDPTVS
Method in brief: as §1

[13] = target: T8, SPIC (Homo sapiens, UniProt Q8N5J4 1-248); details: protein: recombinant; tags: N-terminal GST; dsDNA, one strand shown
T8 sequence: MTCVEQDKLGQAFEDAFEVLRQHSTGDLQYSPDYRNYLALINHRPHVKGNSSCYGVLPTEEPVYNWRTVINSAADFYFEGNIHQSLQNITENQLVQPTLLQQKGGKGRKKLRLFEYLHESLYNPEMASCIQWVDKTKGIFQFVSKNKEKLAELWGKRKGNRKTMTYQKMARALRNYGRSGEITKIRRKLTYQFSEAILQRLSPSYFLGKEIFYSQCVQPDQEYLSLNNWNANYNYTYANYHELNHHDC
Method in brief: as §1

[14] = target: ELF4 (Homo sapiens, UniProt Q99607 1-663); details: protein: recombinant; tags: N-terminal GST; dsDNA, one strand shown
Sequence of ELF4 (Q99607 whole entry): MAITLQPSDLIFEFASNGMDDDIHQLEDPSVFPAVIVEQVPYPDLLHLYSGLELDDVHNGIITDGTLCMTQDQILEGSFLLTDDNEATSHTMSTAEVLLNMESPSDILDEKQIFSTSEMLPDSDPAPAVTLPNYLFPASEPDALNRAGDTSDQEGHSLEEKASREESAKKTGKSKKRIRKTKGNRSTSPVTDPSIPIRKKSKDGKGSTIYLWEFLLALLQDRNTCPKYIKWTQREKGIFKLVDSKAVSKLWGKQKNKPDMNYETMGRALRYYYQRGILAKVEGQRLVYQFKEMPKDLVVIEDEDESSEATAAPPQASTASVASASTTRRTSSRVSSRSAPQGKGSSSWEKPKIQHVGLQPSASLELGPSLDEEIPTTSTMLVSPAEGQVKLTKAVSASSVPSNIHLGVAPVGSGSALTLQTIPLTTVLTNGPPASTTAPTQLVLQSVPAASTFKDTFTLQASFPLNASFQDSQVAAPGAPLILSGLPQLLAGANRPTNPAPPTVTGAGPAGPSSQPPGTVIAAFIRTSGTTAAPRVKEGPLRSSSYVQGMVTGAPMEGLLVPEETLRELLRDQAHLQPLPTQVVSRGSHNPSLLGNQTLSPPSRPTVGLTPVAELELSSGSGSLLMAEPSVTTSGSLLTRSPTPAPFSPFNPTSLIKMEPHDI
Method in brief: as §1

[15] = target: T9, ELK4 (Homo sapiens, UniProt P28324-2 1-405); details: protein: recombinant; tags: N-terminal GST; dsDNA, one strand shown
T9 sequence: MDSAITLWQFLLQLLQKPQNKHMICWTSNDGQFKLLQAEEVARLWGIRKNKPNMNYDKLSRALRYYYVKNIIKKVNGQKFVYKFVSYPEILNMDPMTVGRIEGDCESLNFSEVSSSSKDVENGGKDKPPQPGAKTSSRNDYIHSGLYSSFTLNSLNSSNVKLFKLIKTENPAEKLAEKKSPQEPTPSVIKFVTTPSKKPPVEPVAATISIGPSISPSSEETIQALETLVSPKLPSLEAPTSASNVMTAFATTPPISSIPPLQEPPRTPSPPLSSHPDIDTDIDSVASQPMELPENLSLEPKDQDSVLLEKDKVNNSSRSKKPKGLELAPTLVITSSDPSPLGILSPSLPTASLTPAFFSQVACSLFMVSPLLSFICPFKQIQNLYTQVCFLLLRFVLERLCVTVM
Method in brief: as §1

[16] = target: T10, ETV2 (Homo sapiens, UniProt O00321 1-342); details: protein: recombinant; tags: N-terminal GST; dsDNA, one strand shown
T10 sequence: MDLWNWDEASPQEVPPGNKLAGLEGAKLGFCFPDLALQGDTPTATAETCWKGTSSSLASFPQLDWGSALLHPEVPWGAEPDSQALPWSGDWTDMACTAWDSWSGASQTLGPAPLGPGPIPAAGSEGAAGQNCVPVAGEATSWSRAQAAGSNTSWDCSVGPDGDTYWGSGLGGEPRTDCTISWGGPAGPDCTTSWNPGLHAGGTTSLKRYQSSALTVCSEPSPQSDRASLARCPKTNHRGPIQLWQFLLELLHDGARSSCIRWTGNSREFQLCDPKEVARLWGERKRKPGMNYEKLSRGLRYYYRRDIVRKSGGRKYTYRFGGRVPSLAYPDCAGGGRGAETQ
Method in brief: as §1

[17] = target: T11, ELF3 (Homo sapiens, UniProt P78545 1-371); details: protein: recombinant; tags: N-terminal GST; dsDNA, one strand shown
T11 sequence: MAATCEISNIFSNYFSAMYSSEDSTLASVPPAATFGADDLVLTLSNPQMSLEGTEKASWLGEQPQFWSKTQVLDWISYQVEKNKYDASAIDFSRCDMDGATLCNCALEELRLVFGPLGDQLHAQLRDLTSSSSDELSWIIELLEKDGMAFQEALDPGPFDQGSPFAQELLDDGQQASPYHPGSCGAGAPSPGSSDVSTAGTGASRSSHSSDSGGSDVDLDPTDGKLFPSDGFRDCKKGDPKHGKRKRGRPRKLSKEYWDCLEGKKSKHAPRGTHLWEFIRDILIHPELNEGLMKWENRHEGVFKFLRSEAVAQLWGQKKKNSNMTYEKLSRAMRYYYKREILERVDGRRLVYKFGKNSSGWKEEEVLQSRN
Method in brief: as §1

[18] = target: CRX (Homo sapiens, UniProt O43186 1-299); details: protein: recombinant; tags: N-terminal GST; dsDNA, one strand shown
Sequence of CRX (O43186 whole entry): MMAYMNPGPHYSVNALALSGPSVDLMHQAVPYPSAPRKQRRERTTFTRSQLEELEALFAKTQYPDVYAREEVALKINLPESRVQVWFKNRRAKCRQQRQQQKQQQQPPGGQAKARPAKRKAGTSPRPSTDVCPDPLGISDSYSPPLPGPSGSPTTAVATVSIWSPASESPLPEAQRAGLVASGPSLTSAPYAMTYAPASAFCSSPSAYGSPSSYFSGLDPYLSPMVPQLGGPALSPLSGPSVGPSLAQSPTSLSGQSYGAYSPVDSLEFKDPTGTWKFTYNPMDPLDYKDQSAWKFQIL
Method in brief: as §1

[19] = target: ETV1 (Homo sapiens, UniProt P50549 1-477); details: protein: recombinant; tags: N-terminal GST; dsDNA, one strand shown
Sequence of ETV1 (P50549 whole entry): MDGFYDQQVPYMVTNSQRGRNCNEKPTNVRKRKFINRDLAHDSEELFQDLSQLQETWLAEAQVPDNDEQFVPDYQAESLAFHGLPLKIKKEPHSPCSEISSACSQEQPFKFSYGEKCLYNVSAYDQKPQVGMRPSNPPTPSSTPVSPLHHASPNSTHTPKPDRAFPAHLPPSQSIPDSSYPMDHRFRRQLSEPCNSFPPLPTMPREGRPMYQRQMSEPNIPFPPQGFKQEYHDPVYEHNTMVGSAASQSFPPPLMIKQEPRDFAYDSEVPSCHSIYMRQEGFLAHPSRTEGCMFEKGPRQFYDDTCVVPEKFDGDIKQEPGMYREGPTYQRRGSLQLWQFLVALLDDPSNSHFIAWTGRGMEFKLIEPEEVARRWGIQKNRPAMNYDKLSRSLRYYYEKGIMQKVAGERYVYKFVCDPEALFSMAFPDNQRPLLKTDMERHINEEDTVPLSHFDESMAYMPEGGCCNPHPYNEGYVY
Method in brief: as §1

Question: For CTTTAC, which binding signal [1] is on record?
Answer: 1.24 fold enrichment (6-mer frequency, TF over GST control)

Question: And the binding signal [2]?
Answer: 1.43 fold enrichment (6-mer frequency, TF over GST control)

Question: And the binding signal [3]?
Answer: 1.51 fold enrichment (6-mer frequency, TF over GST control)

Question: And the binding signal [4]?
Answer: 1.31 fold enrichment (6-mer frequency, TF over GST control)

Question: And the binding signal [5]?
Answer: 1.4 fold enrichment (6-mer frequency, TF over GST control)

Question: And the binding signal [6]?
Answer: 1.38 fold enrichment (6-mer frequency, TF over GST control)

Question: What about the binding signal [7] of the same sequence?
Answer: 1.4 fold enrichment (6-mer frequency, TF over GST control)

Question: What about the binding signal [8] of the same sequence?
Answer: 1.41 fold enrichment (6-mer frequency, TF over GST control)

Question: What about the binding signal [9] of the same sequence?
Answer: 1.47 fold enrichment (6-mer frequency, TF over GST control)

Question: What about the binding signal [10] of the same sequence?
Answer: 1.31 fold enrichment (6-mer frequency, TF over GST control)

Question: What about the binding signal [11] of the same sequence?
Answer: 1.3 fold enrichment (6-mer frequency, TF over GST control)

Question: What about the binding signal [12] of the same sequence?
Answer: 1.37 fold enrichment (6-mer frequency, TF over GST control)

Question: What about the binding signal [13] of the same sequence?
Answer: 1.4 fold enrichment (6-mer frequency, TF over GST control)

Question: And the binding signal [14]?
Answer: 1.45 fold enrichment (6-mer frequency, TF over GST control)

Question: And the binding signal [15]?
Answer: 1.44 fold enrichment (6-mer frequency, TF over GST control)

Question: What about the binding signal [16] of the same sequence?
Answer: 1.41 fold enrichment (6-mer frequency, TF over GST control)

Question: And the binding signal [17]?
Answer: 1.44 fold enrichment (6-mer frequency, TF over GST control)

Question: And the binding signal [18]?
Answer: 1.51 fold enrichment (6-mer frequency, TF over GST control)

Question: And the binding signal [19]?
Answer: 1.3 fold enrichment (6-mer frequency, TF over GST control)
